Sampled rows, rich in hits. Any-hit rate of the full collection: about 19%.
TGFb SMAD3 inh – TGF-b pathway inhibition; HepG2 CAGA-GFP TGF-b/SMAD3 reporter, GFP fluorescence, 18 h; TGF-beta stimulated, 500 pg/mL final; Potency, µM (doses to about 46.1 µM), without a hit: at the highest dose activity, negative = inhibition, hits mostly inhibitors; 410,000 compounds, 1.2% hits; AID 588855; further: potency means the concentration at half of the fitted maximal effect; on the % scale 0 is the no-effect control and ±100 the full control effect; nearly all actives have a fitted effect of over 65% in size
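First, reporter cells (HEPG2 CAGA-GFP) rested 2 h at 37 degrees C. Next, compounds were pinned in and TGF-beta added to 500 pg/mL final. After 18 h, GFP was imaged per cell and summed per well.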
HepG2 tox – counter-screen for TGF-b inhibitors: cytotoxicity in HepG2 cells; HepG2 CAGA-GFP viability, ATP luminescence, 18 h; Potency, µM (series often up to 46.1 µM), for the others: at the top dose activity change, negative = cytotoxicity, most hits filed as cytotoxic; 410,000 compounds, 0.76% hits; AID 588856; further: potency means the concentration at half of the fitted maximal effect
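CellTiter-Glo luminescence gave cytotoxicity after 18 hours at 37 degrees C. The cells were HepG2 CAGA-GFP in 1% FBS DMEM, stimulated with 500 pg/mL TGF-beta after compound addition. %Activity was normalised to no-cell wells (complete cell-killing) and DMSO (no toxicity), and curves were fitted and classified.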
TDP1 inh – inhibitors of human tyrosyl-DNA phosphodiesterase TDP1; AID 485290; Potency, µM (titrated, usually from 130 µM), for the others: at the top dose activity change, negative = inhibition, most hits filed as inhibitors; 350,000 compounds, 0.28% hits; Q9NUW8; recombinant TDP1, AlphaScreen DNA substrate cleavage; further: potency means the concentration at half of the fitted maximal effect; on the % scale 0 is the no-effect control and ±100 the full control effect; nearly all actives have a fitted effect of over 40% in size
Target sequence (Q9NUW8 whole entry, looked up): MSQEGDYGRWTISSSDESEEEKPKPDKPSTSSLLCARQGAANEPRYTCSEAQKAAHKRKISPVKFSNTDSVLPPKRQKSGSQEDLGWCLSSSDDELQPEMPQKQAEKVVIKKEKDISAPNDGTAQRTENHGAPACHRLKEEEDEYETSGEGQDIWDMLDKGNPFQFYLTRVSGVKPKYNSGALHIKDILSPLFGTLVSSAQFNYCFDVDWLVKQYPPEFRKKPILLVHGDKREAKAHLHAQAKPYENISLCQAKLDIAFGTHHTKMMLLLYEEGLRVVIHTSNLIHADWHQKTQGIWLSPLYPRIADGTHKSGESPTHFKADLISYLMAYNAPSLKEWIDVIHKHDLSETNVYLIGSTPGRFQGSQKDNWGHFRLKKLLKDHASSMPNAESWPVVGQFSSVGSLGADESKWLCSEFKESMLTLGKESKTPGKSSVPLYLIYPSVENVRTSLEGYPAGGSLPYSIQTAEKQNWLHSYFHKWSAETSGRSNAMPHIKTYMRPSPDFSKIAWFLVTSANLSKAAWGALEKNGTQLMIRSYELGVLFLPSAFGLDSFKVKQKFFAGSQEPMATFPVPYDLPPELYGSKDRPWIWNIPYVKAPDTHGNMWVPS
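Recombinant human Tdp1 (E. coli-expressed, 1 nM final) preincubated with compounds 15 min at room temperature, then 5'-biotin/3'-phosphotyrosine-FITC DNA substrate (15 nM final) added for 5 min. AlphaScreen beads (10 ug/ml final) added 10 min; cleavage lowers signal.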
DT40 TDP1 no CPT – qHTS for Inhibitors of human tyrosyl-DNA phosphodiesterase 1 (TDP1): qHTS in cells in absence of CPT; DT40 Tdp1-/- hTDP1 cells, no CPT, ATP luminescence, 48 h; Potency, µM (titrated, usually from 46.2 µM), inactives show at the highest dose activity change, negative = growth inhibition, actives largely listed as inhibitors; 420,000 compounds, 15% hits; AID 686978, 2013; further: potency means the concentration at half of the fitted maximal effect; on the % scale 0 is the no-effect control and ±100 the full control effect; nearly all actives have a fitted effect of over 55% in size
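No-CPT arm: Tdp1-/-;hTDP1 DT40 cells (400/well) plus compounds, incubated ≥48 hr at 37 °C. Readout CellTiter-Glo luminescence.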
IL-1B inflam inh – inhibitors of inflammasome signaling (IL-1 beta secretion) | THP-1 LPS/ATP IL-1B secretion, AlphaLISA, 16 h; stronger effect = lower value | activity change, % at 57.5 µM | 360,000 compounds, 4.7% hits; in the data active means activity change below about -50%; inconclusive means mostly about -30% to -49%; further: on the % scale 0 is the no-effect control and ±100 the full control effect
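THP-1 cells pretreated 1 hr with compounds (up to 57.5 uM final), then stimulated with LPS (250 ng/mL final) plus ATP (1.25 mM final); secreted IL-1B measured by AlphaLISA after 16 hr, decreased signal indicating inhibition.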
DT40 TDP1 CPT – DT40-hTDP1 cell growth loss with CPT; chicken DT40 Tdp1-/-;hTDP1 cells + 20 nM CPT, ATP luminescence, 48 h; Potency, µM (top dose mostly 46.2 µM), for inactives: at the top dose activity change, negative = growth inhibition, usual class: inhibitors; 420,000 compounds, 12% hits; further: potency means the concentration at half of the fitted maximal effect; on the % scale 0 is the no-effect control and ±100 the full control effect; nearly all actives have a fitted effect of over 55% in size
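Chicken DT40 Tdp1-/- cells complemented with human TDP1, 400 cells/well, exposed to compounds plus 20 nM camptothecin for at least 48 h at 37 C; viability read as ATP content by CellTiter-Glo luminescence.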
Active calls of the source: *; ? = inconclusive; . = no result shown; [ ] = another dose, or the depositor's remark. Unless noted, the call rests on the fitted dose curve; in most records, active means well fitted curve in the direction sought with a large enough effect; inconclusive means small, poorly fitted or top-dose-only effect, or another doubt; inactive means no such curve, though single readings can be large; an effect the other way counts as inactive or inconclusive.

SMILES	TGFb SMAD3 inh	HepG2 tox	TDP1 inh	DT40 TDP1 no CPT	IL-1B inflam inh	DT40 TDP1 CPT
CC(=O)Nc1nc(C)c(Oc2ccc(Cl)cc2)c(=O)[nH]1	14%	-14%	3%	2%	-12	0%
NC(=O)CC(NC(=O)Cc1cccc2ccccc12)c1ccc(NCCc2ccccc2F)c([N+](=O)[O-])c1 (centres undefined)	?	1%	1%	?	20	21µM*
Nc1ncnc(N)c1N=Nc1ccccc1	-23%	-42%	0%	3.3µM*	-60*	23µM*
Nc1nn(-c2ccccc2)c(N)c1N=Nc1ccccc1	?	2%	8%	4.6µM*	15	4.1µM*
Cc1ccc(C(=O)N/N=C/C=C/c2ccccc2)cc1	-4%	-16%	-1%	-9%	-21	-5%
Fc1ccc(C2=CC(c3ccc(Br)o3)n3ncnc3N2)cc1 (centres undefined)	59%	-4%	6%	?	-8	?
COc1ccc(C(=O)COC(=O)c2cc(S(=O)(=O)NCc3ccccc3)ccc2O)cc1	0%	4%	4%	?	22	?
CCOc1cc(N2CCOCC2)c(OCC)cc1NC(=O)c1cccc(N(C)C)c1	36%	-4%	6%	21µM*	-3	?
O=C(O)Cn1nc(-c2ccc(F)cc2)oc1=O	0%	-25%	3%	?	4	16µM*
Fc1ccc(Nc2nc(N3CCOCC3)c3ccccc3n2)cc1	?	-38%	3%	23µM*	-78*	?
O=CNn1cnc2c(oc3nc(-c4ccccc4)cc(-c4ccco4)c32)c1=O	9%	18%	.	?	?	-2%
CCOC(=O)c1nnc2cc(-c3ccccc3)nn2c1C	15%	-5%	4%	?	8	-24%
CSc1ncccc1C(=O)Nc1cccc(S(=O)(=O)N2CCCC2)c1	-2%	1%	1%	?	8	?
Cc1ccc(C(=O)N2CCN(c3ccc([N+](=O)[O-])c(NCc4ccco4)c3)CC2)cc1	?	-2%	6%	16µM*	-26	?
COc1ccc(NC(=O)c2cc([N+](=O)[O-])ccc2NC(=O)CNCc2ccccn2)c(OC)c1	5%	-1%	8%	13µM*	-8	?
CC/C(=N\NC(C)=O)c1ccc(OC(F)F)cc1	.	.	-2%	.	.	.
CCOC(=O)[C@H]1[C@H]2COc3ccc(Cl)cc3[C@@H]2N2C(=O)CN(Cc3ccc(C)cc3)C(=O)[C@@]12C	-22%	-1%	1%	16µM*	?	18µM*
Cc1nnsc1-c1onc(C)c1C(=O)O/N=C/c1ccc(Cl)cc1	0%	-3%	0%	2%	0	?
Cc1cccc(C)c1OCC(=O)Nc1cccc(S(=O)(=O)N2CCCC2)c1	-15%	0%	-1%	13µM*	-25	?
Cc1ccccc1CNC(=O)c1ccc(CSCc2ccccc2)cc1	-3%	-19%	0%	21µM*	-23	?
CC1CC(NC(=O)Cc2ccc(Br)cc2)CC(C)(C)C1 (centres undefined)	?	-15%	-4%	?	-11	16µM*
O=C(COc1ccc(-c2ccccc2)cc1)N1CCCC1	-8%	-17%	3%	?	-15	4%
CCc1nc(-c2cc(S(=O)(=O)N3CCN(c4ccc(F)cc4)CC3)ccc2OC)no1	2%	1%	11%	-15%	.	-13%
COc1ccccc1NC(=O)c1ccc(C(=O)Nc2ccccc2OC)nc1	5%	-2%	.	?	24	4.6µM*
C/C(CCC(=O)OC[C@@H]1O[C@H](C#Cc2ccccc2)C=C[C@@H]1Oc1ccc(C)cc1)=N/O[C@@H](C)c1cc(-c2c(C)cc(C)cc2C)no1	.	.	7%[21 µM]	.	.	.
SMILES	TGFb SMAD3 inh	HepG2 tox	TDP1 inh	DT40 TDP1 no CPT	IL-1B inflam inh	DT40 TDP1 CPT
COc1cc2[nH]c(C(=O)NCc3ccccc3)cc2c(OC)c1OC	20%	-43%	.	?	-65*	-3%
CC(=NC1CCCC1)c1c(C)[nH]n(-c2nc3ccccc3s2)c1=O	8%	-35%	5%	?	-17	?
COc1ccc(/C=N/N=C2/NC(=O)C(CC(=O)O)S2)cc1OCc1ccc(Cl)cc1Cl (centres undefined)	-6%	1%	71µM*	-7%	16	1%
CCN(C(=O)C(=O)c1c[nH]c2ccccc12)c1ccccc1	-15%	-51%	.	-10%	9	-2%
CN(C)c1ccc(CN(CC2CCCO2)C(=O)c2ccc(Br)cc2)cc1 (centres undefined)	-11%	-21%	7%	-78%	.	?
CCN(CC)C(=O)c1c(NC(=O)c2cccc(C)c2)sc2c1CCC(C)C2 (centres undefined)	1%	-1%	.	16µM*	.	23µM*
COc1cccc(NC(=O)Nc2ccncc2)c1	4%	2%	3%	-23%	30	-23%
C1=Cc2ccccc2/C1=C\c1cccc(/C=C2\C=Cc3ccccc32)c1	?	-97%	.	?	.	?
Cc1cc(Cl)ccc1OCC(=O)NCCOc1nc(N2CCOCC2)nc(N2CCOCC2)n1	-22%	-26%	7%	21µM*	14	?
CC1=C(C(=O)OCc2ccc3c(c2)OCO3)C(c2ccc(O)c([N+](=O)[O-])c2)NC(=O)N1 (centres undefined)	-1%	10%	-1%	?	48	-10%
N#Cc1c(N)oc(-c2ccco2)c1-c1ccco1	18%	-5%	?	16µM*	?	?
CN(CCOc1ccccc1)CC(=O)Nc1ccc(Cl)c(S(=O)(=O)N(C)C)c1	?	1%	5%	?	-51*	8%
Cc1ccccc1S(=O)(=O)N1C[C@H]2CON(C)[C@H]2C[C@H]1c1cccc(-c2ccc(C#N)cc2)c1	-25%	-10%	.	?	-11	21µM*
COc1ccc(-n2c(=O)c(CCC(=O)N3CCN(c4ccccc4O)CC3)nc3ccccc32)cc1	?	-18%	.	?	-29	26µM*
CCS(=O)(=O)N1Cc2ccccc2CC1C(=O)NCCc1ccccc1 (centres undefined)	0%	5%	.	-1%	13	14%
